Results on 16 compounds are retold here after PubChem BioAssay (EPA / NIEHS).

Molecules are shown by their SMILES. Calls of active or inactive are those of the source. How the source made its calls: active means hit-call score of the fitted dose curve at least 0.9, where 1 is the maximum; inconclusive means response in the unintended direction; inactive means score below 0.9.

Usually AC50 stands for the concentration at which the activity in the assay is half-maximal.

Sequence of rat CYP3A2, Cyp3a2 (gene 266682) (P05183 whole entry, looked up): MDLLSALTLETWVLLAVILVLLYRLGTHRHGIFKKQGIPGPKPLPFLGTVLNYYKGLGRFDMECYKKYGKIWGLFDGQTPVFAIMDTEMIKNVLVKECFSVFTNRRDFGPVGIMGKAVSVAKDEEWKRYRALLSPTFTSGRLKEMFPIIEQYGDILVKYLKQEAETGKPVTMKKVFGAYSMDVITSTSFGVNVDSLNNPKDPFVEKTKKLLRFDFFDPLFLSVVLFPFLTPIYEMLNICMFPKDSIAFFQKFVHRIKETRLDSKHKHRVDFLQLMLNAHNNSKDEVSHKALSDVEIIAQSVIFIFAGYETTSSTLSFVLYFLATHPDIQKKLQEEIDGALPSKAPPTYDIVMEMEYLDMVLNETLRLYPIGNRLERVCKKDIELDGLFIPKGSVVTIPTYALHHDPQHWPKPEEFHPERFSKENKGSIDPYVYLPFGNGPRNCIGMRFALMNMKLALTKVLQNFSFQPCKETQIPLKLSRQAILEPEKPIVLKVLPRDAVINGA

This experiment deals with rat CYP3A2, Cyp3a2 (gene 266682) (UniProt P05183). Put plainly: NVS_ADME_rCYP3A2: NovaScreen (NVS) CYP450-related Enzyme Activity (ADME) Assay for rat CYP3A2 (AID 2283128). The protocol:
NVS_ADME_rCYP3A2 is a biochemical, single-readout assay that uses extracted gene-proteins in a cell-free assay. Measurements were taken 0.5 hour after chemical dosing in a 96-well plate.NVS_ADME_rCYP3A2 is one of one assay component(s) measured or calculated from the NVS_ADME_rCYP3A2 assay. It is designed to make measurements of enzyme activity, a form of enzyme reporter, as detected with fluorescence intensity signals by Fluorescence technology.Data from the assay component NVS_ADME_rCYP3A2 was analyzed into 1 assay endpoint. This assay endpoint, NVS_ADME_rCYP3A2, was analyzed in the positive analysis fitting direction relative to Acetonitrile as the negative control and baseline of activity. Using a type of enzyme reporter, loss-of-signal activity can be used to understand changes in the enzymatic activity as they relate to the gene Cyp3a2. Furthermore, this assay endpoint can be referred to as a primary readout, because this assay has produced multiple assay endpoints where this one serves a enzymatic activity function. To generalize the intended target to other relatable targets, this assay endpoint is annotated to the cyp intended target family, where the subfamily is xenobiotic metabolism.
Binding assays used specific radioligands (tritiated, iodinated) with non-radioactive competitive displacement ligands in agonist or antagonist protocols (as indicated) and various reference compounds and inhibitors to titrate specific binding to receptors and transporters. Most enzyme assays (CYPs, kinases, phosphatases, proteases, HDACs) used recombinant protein and specific substrates (fluorescence mostly, some colorimetric and radioactive) and inhibitors, followed by a biochemical separation of substrate and product. All assays for the biochemical HTS were initially run in duplicate at a single concentration (10 uM for CYP450 assays and 25 uM for all others). Assay-chemical combinations meeting a pre-defined threshold (e.g., 30% inhibition and other criteria defined below) were then run in singleton concentration-response format with maximum concentration of 20 uM for CYPs and 50 uM for all others. Each assay was run with positive and negative controls, and concurrent controls on every plate. The follow-up (secondary) screen tested active chemical-pairs in concentration series, as well as a few additional assays not tested in the primary screen, some selected negative inactives, and several cases re-run in the concentration series for confirmatory purposes.
As to `COP(=S)(OC)Oc1ccc([N+](=O)[O-])c(C)c1`, the half-maximal activity concentration (AC50) was 4290 nM (active).
Under `COC(=O)c1c(C(F)F)nc(C(F)(F)F)c(C2=NCCS2)c1CC(C)C` stands 5420 nM (active); under `C=CCOC(=O)C(C)(C)OC(=O)c1cc(-n2c(=O)cc(C(F)(F)F)n(C)c2=O)ccc1Cl`, 407 nM (active).
For `CCCCC(C#N)(Cn1cncn1)c1ccc(Cl)cc1` (stereo unspecified), the AC50 is 2960 nM (active).
With `CCCCC(O)(Cn1cncn1)c1ccc(Cl)cc1Cl` (stereo unspecified) the figure was 1600 nM (active); with `CC(C)=CC1C(C(=O)OCc2coc(Cc3ccccc3)c2)C1(C)C` (stereo unspecified), 7040 nM (active); with `CCN(CC)C(=O)C(C)Oc1cccc2ccccc12` (stereo unspecified), 5340 nM (active).
With `COC(=O)NC(=S)Nc1ccccc1NC(=S)NC(=O)OC`, the half-maximal activity concentration (AC50) was 7250 nM (active).
Regarding `COP(=S)(OC)SCn1nnc2ccccc2c1=O`, the AC50 was 393 nM (active).
With `CC1(C)CCC(=Cc2ccc(Cl)cc2)C1(O)Cn1cncn1` (stereo unspecified) the figure was 225 nM (active); with `CO/N=C(/C1=NOCCO1)c1ccccc1Oc1ncnc(Oc2ccccc2Cl)c1F`, 1180 nM (active).
With `COc1ccc(-c2ccccc2)cc1NNC(=O)OC(C)C` the figure was 832 nM (active).
With `CCNP(=S)(OC)O/C(C)=C/C(=O)OC(C)C` (stereo unspecified) the figure was 528 nM (active); with `Cc1ccc(N=CN(C)C=Nc2ccc(C)cc2C)c(C)c1`, 1230 nM (active); with `CCOc1cc(C(C)(C)C)ccc1C1COC(c2c(F)cccc2F)=N1` (stereo unspecified), 2180 nM (active).
For the compound `CCOP(=S)(OCC)Oc1nc(Cl)n(C(C)C)n1`, the AC50 is 1140 nM (active).
